Experimental data as given in PubChem BioAssay AID1159580 (chemical genetic matrix, 2015).
In all, about 5,500 compounds went through this assay and about 2,000 (36%) were called active. Inconclusive results (about 18%) are left out. No stated cut-off is given here; in the data, active means normalized growth mostly below about 0.91 (no sharp cut-off); inconclusive means no clear call, values can overlap the other calls; inactive means mostly above about 0.92. The list shows a part of the results.

Test: chemical genetic growth profiling, strain panel (AID 1159580);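 further: tested at 20 µM; growth read once vehicle control cultures reached saturation at 30 °C; 1 = growth at the plate median or of vehicle wells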
Settings: S. cerevisiae deletion strains, growth OD
[1] = locus YAR019C, strain CDC15, stronger effect = lower value
[2] = locus YBL105C, strain PKC1, stronger effect = lower value
[3] = locus YBR135W, strain CKS1, stronger effect = lower value
[4] = locus YBR136W, strain MEC1, stronger effect = lower value
[5] = locus YBR160W, strain CDC28, stronger effect = lower value
[6] = locus YDL017W, strain CDC7, stronger effect = lower value
[7] = locus YDL028C, strain MPS1, stronger effect = lower value
[8] = locus YDL101C, strain DUN1, stronger effect = lower value
[9] = locus YDL108W, strain KIN28, stronger effect = lower value
[10] = locus YDL132W, strain cdc53, stronger effect = lower value
[11] = locus YDL214C, strain PRR2, stronger effect = lower value
[12] = locus YDR052C, strain DBF4, stronger effect = lower value
[13] = locus YDR054C, strain cdc34, stronger effect = lower value
[14] = locus YDR226W, strain ADK1, stronger effect = lower value
[15] = locus YDR477W, strain SNF1, stronger effect = lower value
[16] = locus YER123W, strain YCK3, stronger effect = lower value
[17] = locus YER133W, strain GLC7, stronger effect = lower value
[18] = locus YFL009W, strain cdc4, stronger effect = lower value
[19] = locus YFL029C, strain CAK1, stronger effect = lower value
[20] = locus YFR003C, strain YPI1, stronger effect = lower value
[21] = locus YFR019W, strain FAB1, stronger effect = lower value
[22] = locus YFR028C, strain CDC14, stronger effect = lower value
[23] = locus YGR040W, strain KSS1, stronger effect = lower value
[24] = locus YGR052W, strain FMP48, stronger effect = lower value
[25] = locus YGR092W, strain DBF2, stronger effect = lower value
[26] = locus YHR030C, strain SLT2, stronger effect = lower value
[27] = locus YHR079C, strain IRE1, stronger effect = lower value
[28] = locus YHR082C, strain KSP1, stronger effect = lower value
[29] = locus YHR205W, strain SCH9, stronger effect = lower value
[30] = locus YIL147C, strain SLN1, stronger effect = lower value
[31] = locus YJL095W, strain BCK1, stronger effect = lower value
[32] = locus YJL128C, strain PBS2, stronger effect = lower value
[33] = locus YJL157C, strain FAR1, stronger effect = lower value
[34] = locus YJR016C, strain ILV3, stronger effect = lower value
[35] = locus YJR066W, strain TOR1 (second series), stronger effect = lower value
[36] = locus YJR066W, strain TOR1, stronger effect = lower value
[37] = locus YKL048C, strain ELM1, stronger effect = lower value
[38] = locus YKL067W, strain YNK1, stronger effect = lower value
[39] = locus YKL101W, strain HSL1, stronger effect = lower value
[40] = locus YKL193C, strain SDS22, stronger effect = lower value
[41] = locus YKL203C, strain TOR2, stronger effect = lower value
[42] = locus YLR113W, strain HOG1, stronger effect = lower value
[43] = locus YLR133W, strain CKI1, stronger effect = lower value
[44] = locus YLR403W, strain SFP1, stronger effect = lower value
[45] = locus YML070W, strain DAK1, stronger effect = lower value
[46] = locus YMR001C, strain CDC5, stronger effect = lower value
[47] = locus YMR205C, strain PFK2 (second series), stronger effect = lower value
[48] = locus YMR277W, strain FCP1, stronger effect = lower value
[49] = locus YNL006W, strain LST8, stronger effect = lower value
[50] = locus YNL020C, strain ARK1, stronger effect = lower value
[51] = locus YNL161W, strain CBK1, stronger effect = lower value
[52] = locus YNL183C, strain NPR1, stronger effect = lower value
[53] = locus YNL207W, strain RIO2, stronger effect = lower value
[54] = locus YNL222W, strain SSU72, stronger effect = lower value
[55] = locus YNL307C, strain MCK1 (second series), stronger effect = lower value
[56] = locus YOL078W, strain AVO1, stronger effect = lower value
[57] = locus YOL136C, strain PFK27, stronger effect = lower value
[58] = locus YOR061W, strain CKA2, stronger effect = lower value
[59] = locus YOR119C, strain RIO1, stronger effect = lower value
[60] = locus YOR231W, strain MKK1, stronger effect = lower value
[61] = locus YOR329C, strain SCD5, stronger effect = lower value
[62] = locus YPL031C, strain PHO85, stronger effect = lower value
[63] = locus YPL153C, strain RAD53, stronger effect = lower value
[64] = locus YPL204W, strain HRR25, stronger effect = lower value
[65] = locus YPL209C, strain IPL1, stronger effect = lower value
[66] = locus YPL256C, strain CLN2, stronger effect = lower value
[67] = locus YPR025C, strain CCL1, stronger effect = lower value
[68] = locus YPR106W, strain ISR1, stronger effect = lower value
[69] = locus YPR111W, strain DBF20, stronger effect = lower value
[70] = strain NNK1, stronger effect = lower value
[71] = strain TSCII, stronger effect = lower value

Measured: normalized growth

Cc1nc(C(F)(F)F)c(C(=O)O/N=C(/N)c2ccc(Cl)cc2)s1
inactive: [1] 0.98 | [2] 0.975 | [3] 0.98 | [4] 0.968 | [5] 0.983 | [6] 0.988 | [7] 0.974 | [8] 0.994 | [9] 0.98 | [10] 0.997 | [11] 0.967 | [12] 0.988 | [13] 1 | [14] 0.991 | [15] 0.942 | [16] 0.92 | [17] 0.942 | [18] 0.974 | [19] 0.983 | [20] 0.982 | [21] 0.938 | [22] 0.98 | [23] 0.941 | [24] 0.952 | [25] 0.933 | [26] 0.999 | [27] 0.83 | [28] 1.14 | [29] 0.921 | [30] 0.978 | [31] 0.818 | [32] 0.978 | [33] 0.952 | [34] 0.984 | [35] 0.926 | [36] 1.06 | [37] 1 | [38] 0.974 | [39] 0.983 | [40] 0.954 | [41] 1.03 | [43] 0.948 | [44] 0.905 | [45] 0.939 | [46] 0.973 | [47] 0.941 | [48] 0.974 | [49] 0.985 | [50] 0.945 | [51] 0.984 | [52] 0.876 | [53] 0.972 | [54] 0.977 | [55] 0.963 | [56] 0.97 | [57] 0.946 | [58] 0.948 | [59] 0.983 | [60] 0.831 | [61] 0.974 | [62] 0.947 | [63] 0.937 | [64] 0.921 | [65] 0.982 | [67] 0.993 | [68] 0.987 | [69] 0.976 | [70] 0.995 | [71] 0.974
active: [42] 0.79 | [66] 0.795

CCC1CCC(C)N(C(=S)Nc2ccc(Br)cc2C)C1 (stereo not drawn)
active: [26] 0.84
inactive: [1] 0.965 | [2] 0.976 | [3] 0.955 | [4] 0.971 | [5] 0.953 | [6] 0.966 | [7] 0.961 | [8] 0.958 | [9] 0.96 | [10] 0.956 | [11] 0.987 | [12] 0.969 | [13] 0.953 | [14] 0.963 | [15] 0.955 | [16] 0.936 | [17] 0.961 | [18] 0.956 | [19] 0.963 | [20] 0.978 | [21] 0.995 | [22] 0.967 | [23] 0.963 | [24] 1.11 | [25] 0.964 | [27] 0.979 | [28] 1.05 | [29] 0.993 | [30] 0.968 | [31] 0.913 | [32] 0.927 | [33] 0.986 | [34] 0.964 | [35] 1.01 | [36] 0.987 | [37] 0.956 | [38] 1 | [39] 0.95 | [40] 0.951 | [41] 1.05 | [42] 0.924 | [43] 0.98 | [44] 0.992 | [45] 0.958 | [46] 0.961 | [47] 0.973 | [48] 0.962 | [49] 0.966 | [50] 0.974 | [51] 0.948 | [52] 0.967 | [53] 0.957 | [54] 0.963 | [55] 0.948 | [56] 0.959 | [57] 0.964 | [58] 0.948 | [59] 1.08 | [60] 0.957 | [61] 0.968 | [62] 0.968 | [63] 0.955 | [64] 0.969 | [65] 0.967 | [66] 0.906 | [67] 0.959 | [68] 0.978 | [69] 0.979 | [70] 0.962 | [71] 0.95

CCCC1c2ccsc2CCN1C(=S)Nc1ccc(Cl)cc1Cl (stereo not drawn)
inactive: [1] 0.969 | [2] 0.971 | [3] 0.983 | [4] 0.972 | [5] 0.984 | [6] 0.973 | [7] 0.971 | [8] 0.984 | [9] 0.987 | [10] 0.98 | [11] 0.984 | [12] 0.981 | [13] 0.962 | [14] 0.968 | [15] 0.974 | [16] 0.952 | [17] 0.968 | [18] 0.971 | [19] 0.967 | [20] 0.975 | [21] 0.986 | [22] 0.963 | [23] 0.959 | [24] 1 | [25] 0.946 | [26] 0.922 | [27] 0.975 | [28] 0.987 | [29] 0.878 | [30] 0.973 | [31] 0.961 | [32] 0.946 | [33] 0.981 | [34] 0.972 | [35] 0.946 | [36] 0.981 | [37] 0.975 | [38] 0.97 | [39] 0.964 | [40] 0.969 | [41] 1.02 | [42] 0.897 | [43] 0.974 | [44] 0.931 | [45] 0.944 | [46] 0.977 | [47] 0.968 | [48] 0.977 | [49] 0.991 | [50] 0.986 | [51] 0.98 | [52] 0.966 | [53] 0.97 | [54] 0.976 | [55] 0.973 | [56] 0.974 | [57] 0.958 | [58] 0.964 | [59] 1.02 | [60] 0.978 | [61] 0.974 | [62] 0.966 | [63] 0.971 | [64] 0.985 | [65] 0.974 | [66] 0.932 | [67] 0.983 | [68] 0.973 | [69] 0.959 | [70] 0.965 | [71] 0.959
